How the values were obtained:
Assay in all cases: DAPPL (digital affinity profiling via proximity ligation, sequencing); 10 mM Tris-HCl pH 7.5, 50 mM NaCl, 1 mM DTT, 4% glycerol, room temperature, 30 min; GST-TFs on glutathione beads, 16-mer random dsDNA library, 0.1% formaldehyde crosslink after washing; high values mean tight binding
FLI1 = biological target: T1, FLI1 (Homo sapiens, UniProt Q01543 1-452); conditions: protein: recombinant; tags: N-terminal GST; dsDNA, one strand shown
T1 sequence: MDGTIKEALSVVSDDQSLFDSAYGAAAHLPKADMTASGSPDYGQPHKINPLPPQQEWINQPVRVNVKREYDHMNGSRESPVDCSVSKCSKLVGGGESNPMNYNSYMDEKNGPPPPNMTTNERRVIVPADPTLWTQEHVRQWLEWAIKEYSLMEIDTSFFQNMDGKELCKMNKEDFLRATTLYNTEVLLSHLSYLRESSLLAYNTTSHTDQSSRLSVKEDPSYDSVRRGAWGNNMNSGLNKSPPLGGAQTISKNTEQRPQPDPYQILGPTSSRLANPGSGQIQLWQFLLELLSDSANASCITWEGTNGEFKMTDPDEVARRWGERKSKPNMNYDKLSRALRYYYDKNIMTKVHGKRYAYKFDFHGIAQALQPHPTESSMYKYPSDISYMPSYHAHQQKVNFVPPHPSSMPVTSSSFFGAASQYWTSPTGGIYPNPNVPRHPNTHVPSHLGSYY
In short: (§1)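 Binding signal is defined as a hexamer's read frequency for one factor over its frequency for the tag-only sample. To obtain reads, GST-fused human transcription factors were expressed in yeast, captured on glutathione beads, barcoded with DNA and pooled with that sample. Pools met 200 nmole of a 16-mer random double-stranded DNA library in Tris/NaCl/DTT/glycerol buffer for 30 min at room temperature before washing, 0.1% formaldehyde crosslinking, proximity ligation (BsaI/T4 ligase, 1 h, 37 °C), PCR and Illumina NextSeq500 sequencing.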

ELK1 = biological target: T2, ELK1 (Homo sapiens, UniProt P19419 1-428); conditions: protein: recombinant; tags: N-terminal GST; dsDNA, one strand shown
T2 sequence: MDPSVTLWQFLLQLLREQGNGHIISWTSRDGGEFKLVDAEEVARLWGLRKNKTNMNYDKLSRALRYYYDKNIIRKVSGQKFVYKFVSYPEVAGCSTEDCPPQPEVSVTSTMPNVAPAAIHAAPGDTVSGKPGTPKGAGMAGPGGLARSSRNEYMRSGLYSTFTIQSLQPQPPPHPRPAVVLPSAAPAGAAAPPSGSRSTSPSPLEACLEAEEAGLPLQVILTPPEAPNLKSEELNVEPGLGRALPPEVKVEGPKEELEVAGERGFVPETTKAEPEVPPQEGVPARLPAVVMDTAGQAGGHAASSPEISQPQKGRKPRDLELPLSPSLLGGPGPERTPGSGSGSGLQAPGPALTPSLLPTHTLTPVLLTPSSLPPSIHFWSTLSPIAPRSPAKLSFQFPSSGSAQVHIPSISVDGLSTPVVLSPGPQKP
In short: as §1

GABPA = biological target: T3, GABPA (Homo sapiens, UniProt Q06546 1-454); conditions: protein: recombinant; tags: N-terminal GST; dsDNA, one strand shown
T3 sequence: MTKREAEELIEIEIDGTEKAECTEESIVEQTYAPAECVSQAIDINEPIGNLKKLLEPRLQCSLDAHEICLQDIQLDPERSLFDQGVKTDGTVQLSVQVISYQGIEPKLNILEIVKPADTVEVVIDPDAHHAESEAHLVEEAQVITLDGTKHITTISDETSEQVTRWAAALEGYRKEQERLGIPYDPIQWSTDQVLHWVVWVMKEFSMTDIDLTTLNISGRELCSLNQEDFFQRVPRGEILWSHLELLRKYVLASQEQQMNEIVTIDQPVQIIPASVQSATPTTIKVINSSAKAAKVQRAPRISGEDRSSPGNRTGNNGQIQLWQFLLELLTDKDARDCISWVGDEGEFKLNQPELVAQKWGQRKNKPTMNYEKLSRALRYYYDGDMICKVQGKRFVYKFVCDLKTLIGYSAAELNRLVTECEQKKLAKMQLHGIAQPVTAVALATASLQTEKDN
In short: as §1

ERG = biological target: T4, ERG (Homo sapiens, UniProt P11308 1-479); conditions: protein: recombinant; tags: N-terminal GST; dsDNA, one strand shown
T4 sequence: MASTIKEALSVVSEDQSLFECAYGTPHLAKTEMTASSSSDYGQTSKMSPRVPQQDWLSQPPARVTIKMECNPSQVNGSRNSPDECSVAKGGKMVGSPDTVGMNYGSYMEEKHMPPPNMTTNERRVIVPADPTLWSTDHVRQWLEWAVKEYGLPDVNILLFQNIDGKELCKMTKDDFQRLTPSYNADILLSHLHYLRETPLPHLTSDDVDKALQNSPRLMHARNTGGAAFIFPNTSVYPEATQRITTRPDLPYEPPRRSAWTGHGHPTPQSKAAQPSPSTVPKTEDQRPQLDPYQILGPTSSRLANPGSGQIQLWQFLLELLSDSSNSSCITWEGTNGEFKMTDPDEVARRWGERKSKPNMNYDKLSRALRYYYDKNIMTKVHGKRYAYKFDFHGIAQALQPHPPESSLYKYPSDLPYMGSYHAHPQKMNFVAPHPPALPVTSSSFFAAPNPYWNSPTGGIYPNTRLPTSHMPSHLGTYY
In short: as §1

ELF1 = ELF1 (Homo sapiens, UniProt P32519 1-619); conditions: protein: recombinant; tags: N-terminal GST; dsDNA, one strand shown
In short: as §1

EHF = biological target: T5, EHF (Homo sapiens, UniProt Q9NZC4 1-300); conditions: protein: recombinant; tags: N-terminal GST; dsDNA, one strand shown
T5 sequence: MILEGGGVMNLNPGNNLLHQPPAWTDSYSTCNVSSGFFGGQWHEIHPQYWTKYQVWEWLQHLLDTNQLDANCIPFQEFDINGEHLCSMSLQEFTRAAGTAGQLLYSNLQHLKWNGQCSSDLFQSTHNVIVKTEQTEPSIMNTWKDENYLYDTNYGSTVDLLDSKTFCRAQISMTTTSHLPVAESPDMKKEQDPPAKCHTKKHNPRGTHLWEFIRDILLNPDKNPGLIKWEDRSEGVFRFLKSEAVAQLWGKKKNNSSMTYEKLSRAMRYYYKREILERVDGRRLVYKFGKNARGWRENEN
In short: as §1

SPI1 = SPI1 (Homo sapiens, UniProt P17947 1-270); conditions: protein: recombinant; tags: N-terminal GST; dsDNA, one strand shown
In short: as §1

SPIB = SPIB (Homo sapiens, UniProt Q01892 1-262); conditions: protein: recombinant; tags: N-terminal GST; dsDNA, one strand shown
In short: as §1

ELK3 = biological target: T6, ELK3 (Homo sapiens, UniProt P41970 1-407); conditions: protein: recombinant; tags: N-terminal GST; dsDNA, one strand shown
T6 sequence: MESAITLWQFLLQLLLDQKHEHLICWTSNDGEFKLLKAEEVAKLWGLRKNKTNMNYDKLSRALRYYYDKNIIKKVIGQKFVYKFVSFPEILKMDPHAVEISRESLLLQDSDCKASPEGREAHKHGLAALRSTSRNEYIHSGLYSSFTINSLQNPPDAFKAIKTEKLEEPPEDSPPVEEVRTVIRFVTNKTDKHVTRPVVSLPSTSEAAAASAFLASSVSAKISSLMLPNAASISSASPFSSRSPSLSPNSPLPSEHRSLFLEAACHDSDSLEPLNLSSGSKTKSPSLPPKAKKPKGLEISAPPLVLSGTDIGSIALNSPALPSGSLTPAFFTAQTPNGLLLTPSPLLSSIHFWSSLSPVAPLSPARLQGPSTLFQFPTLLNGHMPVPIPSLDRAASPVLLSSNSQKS
In short: as §1

FEV = biological target: T7, FEV (Homo sapiens, UniProt Q99581 1-238); conditions: protein: recombinant; tags: N-terminal GST; dsDNA, one strand shown
T7 sequence: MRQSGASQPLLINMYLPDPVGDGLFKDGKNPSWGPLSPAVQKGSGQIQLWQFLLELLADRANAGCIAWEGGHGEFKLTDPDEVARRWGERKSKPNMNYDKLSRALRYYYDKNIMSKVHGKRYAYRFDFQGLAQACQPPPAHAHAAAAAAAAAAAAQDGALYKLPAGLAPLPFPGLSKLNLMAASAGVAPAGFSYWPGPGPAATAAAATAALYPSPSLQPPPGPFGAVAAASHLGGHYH
In short: as §1

ETV5 = ETV5 (Homo sapiens, UniProt P41161 1-510); conditions: protein: recombinant; tags: N-terminal GST; dsDNA, one strand shown
In short: as §1

HSF1 = HSF1 (Homo sapiens, UniProt Q00613 1-529); conditions: protein: recombinant; tags: N-terminal GST; chain copies: 3; dsDNA, one strand shown
In short: as §1

SPIC = biological target: T8, SPIC (Homo sapiens, UniProt Q8N5J4 1-248); conditions: protein: recombinant; tags: N-terminal GST; dsDNA, one strand shown
T8 sequence: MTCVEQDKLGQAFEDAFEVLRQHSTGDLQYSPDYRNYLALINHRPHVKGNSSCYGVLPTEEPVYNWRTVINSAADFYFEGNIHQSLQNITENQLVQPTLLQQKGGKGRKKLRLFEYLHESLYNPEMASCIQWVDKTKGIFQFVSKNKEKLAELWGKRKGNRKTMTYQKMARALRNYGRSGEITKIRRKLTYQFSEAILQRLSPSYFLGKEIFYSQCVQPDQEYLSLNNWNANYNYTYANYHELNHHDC
In short: as §1

ELF4 = ELF4 (Homo sapiens, UniProt Q99607 1-663); conditions: protein: recombinant; tags: N-terminal GST; dsDNA, one strand shown
In short: as §1

ELK4 = biological target: T9, ELK4 (Homo sapiens, UniProt P28324-2 1-405); conditions: protein: recombinant; tags: N-terminal GST; dsDNA, one strand shown
T9 sequence: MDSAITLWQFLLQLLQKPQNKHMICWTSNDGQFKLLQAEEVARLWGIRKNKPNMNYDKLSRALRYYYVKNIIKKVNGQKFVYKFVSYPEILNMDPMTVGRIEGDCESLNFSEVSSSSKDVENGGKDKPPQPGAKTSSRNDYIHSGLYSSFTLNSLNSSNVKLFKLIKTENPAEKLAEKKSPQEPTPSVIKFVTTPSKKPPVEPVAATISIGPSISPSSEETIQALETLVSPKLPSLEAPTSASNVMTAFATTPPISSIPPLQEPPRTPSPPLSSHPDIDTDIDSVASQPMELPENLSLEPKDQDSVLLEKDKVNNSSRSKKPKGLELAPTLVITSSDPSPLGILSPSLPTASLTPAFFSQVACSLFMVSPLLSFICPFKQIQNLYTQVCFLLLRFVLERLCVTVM
In short: as §1

ETV2 = biological target: T10, ETV2 (Homo sapiens, UniProt O00321 1-342); conditions: protein: recombinant; tags: N-terminal GST; dsDNA, one strand shown
T10 sequence: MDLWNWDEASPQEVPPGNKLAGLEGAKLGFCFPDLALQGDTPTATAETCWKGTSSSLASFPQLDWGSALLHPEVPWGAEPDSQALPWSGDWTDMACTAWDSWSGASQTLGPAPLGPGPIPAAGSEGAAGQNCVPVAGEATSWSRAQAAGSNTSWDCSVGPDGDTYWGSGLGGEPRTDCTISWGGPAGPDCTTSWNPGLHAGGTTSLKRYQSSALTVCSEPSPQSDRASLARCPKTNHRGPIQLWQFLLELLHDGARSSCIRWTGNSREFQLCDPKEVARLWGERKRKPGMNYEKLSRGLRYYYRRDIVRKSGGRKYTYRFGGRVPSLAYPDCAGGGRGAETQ
In short: as §1

ELF3 = biological target: T11, ELF3 (Homo sapiens, UniProt P78545 1-371); conditions: protein: recombinant; tags: N-terminal GST; dsDNA, one strand shown
T11 sequence: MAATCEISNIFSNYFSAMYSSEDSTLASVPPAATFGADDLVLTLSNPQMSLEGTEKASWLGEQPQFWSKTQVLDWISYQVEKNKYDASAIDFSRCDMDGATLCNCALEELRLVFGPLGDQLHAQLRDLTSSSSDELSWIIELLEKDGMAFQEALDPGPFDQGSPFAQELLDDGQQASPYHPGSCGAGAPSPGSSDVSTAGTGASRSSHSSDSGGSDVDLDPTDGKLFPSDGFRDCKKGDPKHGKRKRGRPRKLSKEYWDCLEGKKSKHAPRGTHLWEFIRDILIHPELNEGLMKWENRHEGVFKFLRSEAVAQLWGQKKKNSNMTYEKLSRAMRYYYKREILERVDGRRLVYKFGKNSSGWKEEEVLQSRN
In short: as §1

CRX = CRX (Homo sapiens, UniProt O43186 1-299); conditions: protein: recombinant; tags: N-terminal GST; dsDNA, one strand shown
In short: as §1

ETV1 = ETV1 (Homo sapiens, UniProt P50549 1-477); conditions: protein: recombinant; tags: N-terminal GST; dsDNA, one strand shown
In short: as §1

ETV5, sequence (P41161 whole entry): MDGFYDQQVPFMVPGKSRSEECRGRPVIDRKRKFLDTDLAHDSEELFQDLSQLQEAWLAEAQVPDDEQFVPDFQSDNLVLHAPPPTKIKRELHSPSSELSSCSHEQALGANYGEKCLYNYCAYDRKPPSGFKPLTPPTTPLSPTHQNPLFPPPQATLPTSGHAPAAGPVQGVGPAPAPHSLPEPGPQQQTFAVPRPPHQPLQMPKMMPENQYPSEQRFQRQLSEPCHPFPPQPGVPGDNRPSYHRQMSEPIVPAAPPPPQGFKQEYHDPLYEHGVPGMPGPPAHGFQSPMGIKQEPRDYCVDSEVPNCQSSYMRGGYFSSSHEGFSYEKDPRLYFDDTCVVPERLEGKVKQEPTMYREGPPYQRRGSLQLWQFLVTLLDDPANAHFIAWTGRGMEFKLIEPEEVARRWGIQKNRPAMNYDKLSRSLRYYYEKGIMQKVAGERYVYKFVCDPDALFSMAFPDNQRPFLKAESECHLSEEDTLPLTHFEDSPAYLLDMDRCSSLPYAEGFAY
HSF1, sequence (Q00613 whole entry): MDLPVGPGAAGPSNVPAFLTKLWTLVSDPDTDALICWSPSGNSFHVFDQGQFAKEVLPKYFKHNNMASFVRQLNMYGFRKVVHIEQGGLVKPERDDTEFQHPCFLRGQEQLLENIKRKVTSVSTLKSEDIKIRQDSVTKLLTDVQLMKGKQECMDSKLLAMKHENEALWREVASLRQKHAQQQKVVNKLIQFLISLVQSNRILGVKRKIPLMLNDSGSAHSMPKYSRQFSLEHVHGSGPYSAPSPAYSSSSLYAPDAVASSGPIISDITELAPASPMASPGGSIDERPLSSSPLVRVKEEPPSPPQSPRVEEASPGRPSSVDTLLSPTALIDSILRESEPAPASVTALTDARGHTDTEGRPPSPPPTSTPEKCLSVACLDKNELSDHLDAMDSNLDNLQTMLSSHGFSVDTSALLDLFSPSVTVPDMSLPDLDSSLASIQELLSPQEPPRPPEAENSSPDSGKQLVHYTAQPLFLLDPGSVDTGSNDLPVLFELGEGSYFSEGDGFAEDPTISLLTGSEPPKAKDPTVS
ETV1, sequence (P50549 whole entry): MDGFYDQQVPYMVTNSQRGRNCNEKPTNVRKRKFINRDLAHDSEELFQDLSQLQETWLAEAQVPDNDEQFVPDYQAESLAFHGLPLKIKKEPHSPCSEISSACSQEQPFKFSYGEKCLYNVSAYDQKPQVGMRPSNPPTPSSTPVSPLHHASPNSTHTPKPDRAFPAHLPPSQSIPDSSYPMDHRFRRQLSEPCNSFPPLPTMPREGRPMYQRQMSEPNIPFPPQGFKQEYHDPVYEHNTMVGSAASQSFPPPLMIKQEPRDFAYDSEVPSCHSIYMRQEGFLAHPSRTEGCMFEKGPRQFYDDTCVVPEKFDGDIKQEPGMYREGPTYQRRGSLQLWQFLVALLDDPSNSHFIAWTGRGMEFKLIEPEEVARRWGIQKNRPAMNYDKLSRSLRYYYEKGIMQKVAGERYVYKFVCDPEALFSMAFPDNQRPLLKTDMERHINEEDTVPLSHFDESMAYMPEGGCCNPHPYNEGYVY
ELF4, sequence (Q99607 whole entry): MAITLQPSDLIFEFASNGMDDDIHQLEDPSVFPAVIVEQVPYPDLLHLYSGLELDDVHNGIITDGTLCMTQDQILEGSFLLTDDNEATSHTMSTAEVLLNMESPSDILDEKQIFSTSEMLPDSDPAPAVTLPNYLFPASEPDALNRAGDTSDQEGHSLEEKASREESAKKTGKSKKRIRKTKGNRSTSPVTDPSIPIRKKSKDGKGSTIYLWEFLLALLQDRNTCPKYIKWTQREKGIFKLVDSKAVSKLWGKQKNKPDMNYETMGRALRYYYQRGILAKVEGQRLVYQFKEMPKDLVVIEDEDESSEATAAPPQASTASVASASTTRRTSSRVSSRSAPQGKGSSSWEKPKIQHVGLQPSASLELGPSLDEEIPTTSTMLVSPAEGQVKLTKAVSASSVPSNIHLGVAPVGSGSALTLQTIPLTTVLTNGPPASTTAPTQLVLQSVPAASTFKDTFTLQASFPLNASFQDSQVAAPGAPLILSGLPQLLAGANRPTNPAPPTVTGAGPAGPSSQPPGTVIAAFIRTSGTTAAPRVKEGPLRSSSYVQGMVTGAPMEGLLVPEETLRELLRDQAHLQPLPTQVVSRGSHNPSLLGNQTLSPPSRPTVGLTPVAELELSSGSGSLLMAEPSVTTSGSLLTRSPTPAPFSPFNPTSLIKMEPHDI
CRX, sequence (O43186 whole entry): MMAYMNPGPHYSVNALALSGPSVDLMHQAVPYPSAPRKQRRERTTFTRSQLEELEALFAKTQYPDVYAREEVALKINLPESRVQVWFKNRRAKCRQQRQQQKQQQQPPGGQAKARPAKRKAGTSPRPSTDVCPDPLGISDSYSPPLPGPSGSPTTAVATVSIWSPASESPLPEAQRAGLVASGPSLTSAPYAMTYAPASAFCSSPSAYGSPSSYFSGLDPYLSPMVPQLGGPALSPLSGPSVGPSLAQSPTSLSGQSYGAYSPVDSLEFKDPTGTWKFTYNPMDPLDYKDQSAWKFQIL
ELF1, sequence (P32519 whole entry): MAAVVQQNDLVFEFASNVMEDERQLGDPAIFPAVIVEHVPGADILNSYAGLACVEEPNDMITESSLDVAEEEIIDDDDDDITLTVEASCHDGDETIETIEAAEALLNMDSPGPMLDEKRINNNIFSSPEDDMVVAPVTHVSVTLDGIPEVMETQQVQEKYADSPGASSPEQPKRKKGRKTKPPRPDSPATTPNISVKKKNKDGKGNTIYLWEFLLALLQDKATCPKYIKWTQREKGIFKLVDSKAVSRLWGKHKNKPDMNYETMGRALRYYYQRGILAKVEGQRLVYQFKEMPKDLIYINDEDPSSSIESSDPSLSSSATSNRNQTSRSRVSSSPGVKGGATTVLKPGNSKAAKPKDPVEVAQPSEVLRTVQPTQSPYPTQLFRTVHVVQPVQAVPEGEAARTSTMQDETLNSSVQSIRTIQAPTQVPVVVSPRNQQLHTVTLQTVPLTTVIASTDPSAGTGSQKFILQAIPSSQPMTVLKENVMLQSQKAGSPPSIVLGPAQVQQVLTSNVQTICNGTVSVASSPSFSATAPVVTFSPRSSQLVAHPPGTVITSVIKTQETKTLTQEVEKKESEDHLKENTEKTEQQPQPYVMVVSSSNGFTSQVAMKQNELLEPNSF
SPIB, sequence (Q01892 whole entry): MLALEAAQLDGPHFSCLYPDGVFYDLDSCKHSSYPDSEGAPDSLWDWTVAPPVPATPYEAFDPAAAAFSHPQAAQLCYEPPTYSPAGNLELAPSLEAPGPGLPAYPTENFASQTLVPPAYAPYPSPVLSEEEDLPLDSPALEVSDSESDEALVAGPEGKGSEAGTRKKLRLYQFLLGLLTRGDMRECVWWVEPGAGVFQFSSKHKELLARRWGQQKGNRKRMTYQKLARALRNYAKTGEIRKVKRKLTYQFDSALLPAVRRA

TCTTGT was tested, and the binding signal (FLI1) was 1.48 fold enrichment (6-mer frequency, TF over GST control), the binding signal (ELK1) was 1.64 fold enrichment (6-mer frequency, TF over GST control) and the binding signal (GABPA) was 1.53 fold enrichment (6-mer frequency, TF over GST control). For the same sequence, the binding signal (ERG) was 1.54 fold enrichment (6-mer frequency, TF over GST control), the binding signal (ELF1) was 1.53 fold enrichment (6-mer frequency, TF over GST control) and the binding signal (EHF) was 1.57 fold enrichment (6-mer frequency, TF over GST control). The binding signal (SPI1) was 1.5 fold enrichment (6-mer frequency, TF over GST control), the binding signal (SPIB) was 1.55 fold enrichment (6-mer frequency, TF over GST control) and the binding signal (ELK3) was 1.58 fold enrichment (6-mer frequency, TF over GST control). For the same sequence, the binding signal (FEV) was 1.52 fold enrichment (6-mer frequency, TF over GST control), the binding signal (ETV5) was 1.49 fold enrichment (6-mer frequency, TF over GST control) and the binding signal (HSF1) was 1.55 fold enrichment (6-mer frequency, TF over GST control). The binding signal (SPIC) was 1.39 fold enrichment (6-mer frequency, TF over GST control), the binding signal (ELF4) was 1.66 fold enrichment (6-mer frequency, TF over GST control) and the binding signal (ELK4) was 1.49 fold enrichment (6-mer frequency, TF over GST control). For the same sequence, the binding signal (ETV2) was 1.4 fold enrichment (6-mer frequency, TF over GST control), the binding signal (ELF3) was 1.55 fold enrichment (6-mer frequency, TF over GST control) and the binding signal (CRX) was 1.48 fold enrichment (6-mer frequency, TF over GST control). For the same sequence, the binding signal (ETV1) was 1.57 fold enrichment (6-mer frequency, TF over GST control).
